According to PubChem BioAssay (NCI):
The panel holds about 79,000 compounds, 15% with a hit somewhere; the sample as a whole holds those more often. Calls of active or inactive are those of the source. Rule as the data show it: active = growth inhibition above about 70%; inactive = the rest.

What was measured:
[1] = NCI Yeast Anticancer Drug Screen. Data for the rad50 strain (AID 155);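 also: 0% = growth of vehicle-only cultures of the same strain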; details: S. cerevisiae rad50 strain growth inhibition, hits give high values
Summary of the method: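 DNA repair mutant yeast, compound exposure, growth read-out; inhibition is taken relative to vehicle.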

[2] = NCI Yeast Anticancer Drug Screen. Data for the mec2-1 strain (AID 157); details: S. cerevisiae mec2-1 strain, hits give high values
Summary of the method: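 Compounds were applied to mec2-1 yeast cells. Their growth was then compared with that of vehicle-treated cultures to give growth inhibition.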

[3] = NCI Yeast Anticancer Drug Screen. Data for the sgs1 mgt1 strain (AID 161);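 also: 0% = growth of cultures given vehicle only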; details: S. cerevisiae sgs1 mgt1 strain, hits give high values
Summary of the method: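 Yeast cells carrying a defined DNA-repair defect were exposed to test compounds. Growth inhibition was measured relative to vehicle-treated controls.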

[4] = NCI Yeast Anticancer Drug Screen. Data for the cln2 rad14 strain (AID 165);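 also: 0% = growth equal to vehicle treated cultures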; details: S. cerevisiae cln2 rad14 strain, hits give high values
Summary of the method: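 Strain: cln2 rad14 yeast, altered in cell cycle control and DNA damage repair. Read-out: growth inhibition vs vehicle.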

[5] = NCI Yeast Anticancer Drug Screen. Data for the bub3 strain (AID 167); details: S. cerevisiae bub3 mutant strain, hits give high values
Summary of the method: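 In this screen, a yeast mutant lacking normal mitotic checkpoint function is challenged with compound. Relative growth versus vehicle gives the inhibition value.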

[6] = NCI Yeast Anticancer Drug Screen. Data for the mlh1 rad18 strain (AID 175); details: S. cerevisiae mlh1 rad18 strain growth inhibition, hits give high values
Summary of the method: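 A repair-deficient yeast strain is exposed to test compound, and growth is scored relative to vehicle-treated controls.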

[7] = at 5.0 µM (retest, dose inferred, filed as 0.5)
[8] = at 50.0 µM (retest, dose inferred, filed as 5.0)

Measured: growth inhibition

CC(=O)N(C1=C(Cl)C(=O)c2ccccc2C1=O)c1ccc([N+](=O)[O-])cc1
active: [1]; [7] 98% | [1]; [8] 98% | [1]; at 50.0 µM 99.2% | [2]; [7] 99% | [2]; [8] 99% | [2]; at 50.0 µM 99.2% | [3]; [7] 98% | [3]; [8] 100% | [3]; at 50.0 µM 99.5% | [4]; [7] 96% | [4]; [8] 97% | [4]; at 50.0 µM 99.5% | [5]; [7] 99% | [5]; [8] 98% | [5]; at 50.0 µM 98.6% | [6]; [7] 98% | [6]; [8] 99% | [6]; at 50.0 µM 99%

Cc1nc(C(N)=S)sc1C(=O)C/C(=N/N)C(=O)Nc1cccc(Cl)c1C
inactive: [1]; [7] 8% | [1]; [8] 24% | [1]; at 50.0 µM 26.1% | [2]; [7] -5% | [2]; [8] 14% | [2]; at 50.0 µM 29.6% | [3]; [7] -7% | [3]; [8] 23% | [3]; at 50.0 µM -4.95% | [4]; [7] -28% | [4]; [8] -15% | [4]; at 50.0 µM -15.2% | [5]; [7] 5% | [5]; [8] 23% | [5]; at 50.0 µM 6.25% | [6]; [7] 11% | [6]; [8] 7% | [6]; at 50.0 µM 37.1%

CCOC(=O)/C=C(/Cl)C(=O)OCC
inactive: [1]; [7] 12% | [2]; [7] 5% | [3]; [7] 7% | [4]; [7] 1% | [5]; [7] 18% | [6]; [7] 6%
active: [1]; [8] 98% | [1]; at 50.0 µM 98.5% | [2]; [8] 99% | [2]; at 50.0 µM 99.4% | [3]; [8] 98% | [3]; at 50.0 µM 99.5% | [4]; [8] 99% | [4]; at 50.0 µM 99% | [5]; [8] 99% | [5]; at 50.0 µM 99.2% | [6]; [8] 99% | [6]; at 50.0 µM 99.1%

CC(C)C(Cl)CC/C(CBr)=C(\Cl)CCl (configuration not stated)
active: [1]; [8] 89% | [1]; at 50.0 µM 75% | [2]; [8] 92% | [2]; at 50.0 µM 80.8% | [3]; [8] 99% | [3]; at 50.0 µM 92.4% | [4]; [8] 96% | [4]; at 50.0 µM 91.1% | [5]; [8] 98% | [5]; at 50.0 µM 92.3% | [6]; [8] 97%
inactive: [1]; [7] 28% | [2]; [7] 29% | [3]; [7] 27% | [4]; [7] 24% | [5]; [7] 23% | [6]; [7] 28% | [6]; at 50.0 µM 18.9%

Cc1cc(C)nc(NS(=O)(=O)c2ccc(NC(=O)c3cccnc3Nc3cccc(Cl)c3)cc2)n1
active: [6]; at 50.0 µM 81.5%
inactive: [1]; [7] -2% | [1]; [8] 33% | [1]; at 50.0 µM 45.9% | [2]; [7] -9% | [2]; [8] 34% | [2]; at 50.0 µM 13.1% | [3]; [7] 6% | [3]; [8] 51% | [3]; at 50.0 µM 54.9% | [4]; [7] -10% | [4]; [8] 35% | [4]; at 50.0 µM 22.1% | [5]; [7] -6% | [5]; [8] 41% | [5]; at 50.0 µM 25.5% | [6]; [7] -1% | [6]; [8] 53%

Cc1cc(O)cc(C)c1[N+](=O)[O-]
active: [3]; at 50.0 µM 79.6%
inactive: [1]; [7] 5% | [1]; [8] 25% | [1]; at 50.0 µM 55% | [2]; [7] 0% | [2]; [8] 24% | [2]; at 50.0 µM 49.8% | [3]; [7] -6% | [3]; [8] 41% | [4]; [7] -1% | [4]; [8] 20% | [4]; at 50.0 µM 23.6% | [5]; [7] -1% | [5]; [8] 36% | [5]; at 50.0 µM 29.3% | [6]; [7] 4% | [6]; [8] 41% | [6]; at 50.0 µM 63.5%

N=C(N)SCc1nc(-c2ccc(Cl)cc2)no1
inactive: [1]; [7] 18% | [2]; [7] 8% | [2]; [8] 57% | [3]; [7] 0% | [4]; [7] 0% | [4]; [8] 61% | [5]; [7] -4% | [6]; [7] -10% | [6]; [8] 64%
active: [1]; [8] 77% | [1]; at 50.0 µM 94.3% | [2]; at 50.0 µM 87.5% | [3]; [8] 78% | [3]; at 50.0 µM 90.1% | [4]; at 50.0 µM 70% | [5]; [8] 72% | [5]; at 50.0 µM 94% | [6]; at 50.0 µM 84.9%

NS(=O)(=O)c1ccc(N=Cc2c3ccccc3nc3cc(Cl)ccc23)cc1
inactive: [1]; [7] 10% | [1]; [8] 34% | [1]; at 50.0 µM 46.4% | [2]; [7] 12% | [2]; [8] 28% | [2]; at 50.0 µM 49.1% | [3]; [7] 16% | [3]; [8] 39% | [3]; at 50.0 µM 53.1% | [4]; [7] 3% | [4]; [8] 12% | [4]; at 50.0 µM 8.05% | [5]; [7] 19% | [5]; [8] 38% | [5]; at 50.0 µM 27.6% | [6]; [7] 17% | [6]; [8] 38% | [6]; at 50.0 µM 58.9%

COc1ccc(C)cc1NC(=O)ON=C1CCCCC1
inactive: [1]; [7] 45% | [2]; [7] 35% | [3]; [7] 47% | [4]; [7] 38% | [5]; [7] 30% | [6]; [7] 48%
active: [1]; [8] 83% | [1]; at 50.0 µM 88.2% | [2]; [8] 88% | [2]; at 50.0 µM 91.8% | [3]; [8] 92% | [3]; at 50.0 µM 91.9% | [4]; [8] 81% | [4]; at 50.0 µM 90.5% | [5]; [8] 91% | [5]; at 50.0 µM 91.7% | [6]; [8] 94% | [6]; at 50.0 µM 90.5%
